Measured values: article PMC4336329 (PLoS ONE, 2015)
Out of some 310,000 compounds screened, about 14,000 (4.5%) showed an effect of 50% or more. The effect is printed as a negative number. This excerpt belongs to a sample that is enriched for strong results.

Each compound was assayed against human ether-à-go-go-related gene (hERG) potassium channel (human, UniProt Q12809) (assay: primary screen, population patch clamp on CHO cells stably expressing hERG; higher = less effect of the substance).
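Note: peak tail current of the secondary pulse compared with the same well before compound.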

Sequence of human ether-à-go-go-related gene (hERG) potassium channel (Q12809 whole entry, looked up): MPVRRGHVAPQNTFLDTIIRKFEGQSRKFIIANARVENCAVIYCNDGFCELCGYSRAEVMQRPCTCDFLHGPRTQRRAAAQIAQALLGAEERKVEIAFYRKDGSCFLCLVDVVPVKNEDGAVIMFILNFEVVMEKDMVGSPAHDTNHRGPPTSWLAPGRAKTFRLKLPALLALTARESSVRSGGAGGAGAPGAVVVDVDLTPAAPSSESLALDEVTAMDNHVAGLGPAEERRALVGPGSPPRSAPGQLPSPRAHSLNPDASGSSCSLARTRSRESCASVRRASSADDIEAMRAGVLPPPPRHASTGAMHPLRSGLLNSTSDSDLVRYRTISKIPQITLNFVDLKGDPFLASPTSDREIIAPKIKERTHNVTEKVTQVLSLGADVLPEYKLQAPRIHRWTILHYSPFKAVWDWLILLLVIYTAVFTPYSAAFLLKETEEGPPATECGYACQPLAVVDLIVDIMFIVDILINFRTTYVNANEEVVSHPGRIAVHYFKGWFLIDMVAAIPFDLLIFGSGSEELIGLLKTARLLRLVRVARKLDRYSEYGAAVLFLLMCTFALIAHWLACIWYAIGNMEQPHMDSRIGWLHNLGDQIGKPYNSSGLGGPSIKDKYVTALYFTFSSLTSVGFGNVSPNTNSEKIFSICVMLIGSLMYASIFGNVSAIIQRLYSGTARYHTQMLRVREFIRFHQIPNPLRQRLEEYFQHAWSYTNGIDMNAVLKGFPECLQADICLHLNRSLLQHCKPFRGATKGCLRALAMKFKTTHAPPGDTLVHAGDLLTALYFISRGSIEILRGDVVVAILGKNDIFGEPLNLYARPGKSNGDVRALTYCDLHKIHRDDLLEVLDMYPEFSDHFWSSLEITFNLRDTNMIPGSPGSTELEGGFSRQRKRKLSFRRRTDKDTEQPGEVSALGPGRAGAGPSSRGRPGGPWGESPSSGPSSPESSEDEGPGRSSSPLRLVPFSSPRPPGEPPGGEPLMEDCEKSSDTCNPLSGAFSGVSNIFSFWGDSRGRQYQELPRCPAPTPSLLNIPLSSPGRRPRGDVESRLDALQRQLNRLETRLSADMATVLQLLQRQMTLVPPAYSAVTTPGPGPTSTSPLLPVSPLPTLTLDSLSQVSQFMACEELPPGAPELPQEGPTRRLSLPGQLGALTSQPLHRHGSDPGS

Compound	hERG current change (%, negative = inhibition) at 10uM
COC(=O)C(NC(=O)c1ccc(F)cc1)(Nc1ncc(S(=O)(=O)c2ccc([N+](=O)[O-])cc2)s1)C(F)(F)F (stereo not shown)	-52.9%
O=C(COc1ccccc1)N1CCN(S(=O)(=O)c2ccc(Cl)cc2)CC1	-2.27%
COC1CCCN(Cc2cn(C)nc2-c2ccc(Oc3ccccc3)cc2)C1 (stereo not shown)	-40.7%
CC(C)C(=O)Nc1ncc(Cc2ccc(Cl)cc2)s1	6.53%
CN(CC(=O)Nc1ccccc1Br)C(=O)CCc1nc2ccccc2c(=O)[nH]1	-15.8%
C=CCOCCN(CC)CC	-21.3%
OCCC1CN(Cc2ccc(Oc3ncccn3)cc2)CCN1Cc1ccc(F)c(F)c1 (stereo not shown)	-23.6%
Cc1nc2ncnn2c(C)c1C/C=C/c1ccccc1	-15.3%
CN1CC(C(=O)c2ccc(Cl)cc2)C(c2ccccc2F)C1 (stereo not shown)	-46.5%
Cc1ccc(SCCNC(=O)c2ccccc2)cc1	-0.806%
COc1ccc(N2C(=O)C3CCCN3C2c2ccccc2)cc1Cl (stereo not shown)	7.28%
Cc1ccc(C(=O)Nc2ccc3c(c2)CCC3)cc1	14.7%
CCn1c(SCc2ccc(Cl)c(Cl)c2)nnc1C(C)NC(=O)c1ccc(OC)cc1 (stereo not shown)	10%
N#Cc1ccccc1CSCCNC(=O)Cc1c(F)cccc1Cl	15.8%
O=C(Oc1cccc([N+](=O)[O-])c1)N1CCCCC1	-0.619%
CCCCN(CC)CCNC(=O)c1cc2c(C)nc3ccccc3c2o1	-53.5%
COc1cc(C(=O)O)cc(NC(=O)c2cccs2)c1OC	13%
O=C(CSc1cc(Cl)ccc1Cl)Nc1ccc(N2CCOCC2)cc1	-58.3%
COc1ccc(C(=O)N2CCN(CCNC(=O)C(=O)Nc3ccc(F)cc3)CC2)cc1OC	-61.5%
COc1ccc(NC(=O)C(C)Sc2nnc(C3CC3)n2C2CC2)cc1 (stereo not shown)	-13.3%
CCOc1ccccc1NC(=O)c1cc(C(=O)c2cc(OC)ccc2O)coc1=N	-20.3%
COc1cccc(C(=O)Nc2ccccc2C(=O)NC2CC2)c1	0.677%
COc1ccc(CNC(=O)OCCN2CCN(S(=O)(=O)c3ccc(C)cc3)CCC2=O)cc1	-35.9%
COc1c(F)c(F)c(C(=O)Nc2ccc(N3CCN(Cc4ccccc4)CC3)cc2)c(F)c1F	-14.6%
Cc1ccc(C(=O)NCCN2CCOCC2)cc1Cl	-17.7%
CN(CCc1cnn(C)c1)Cc1cn(C)nc1-c1ccccc1F	9.85%
CCOC(=O)n1c(=O)[nH]c2ccc(Br)cc21	2.18%
Cc1ccc(NC(=O)Cc2c[nH]c3ccccc23)cc1S(=O)(=O)N1CCCCCC1	14.1%

Compound	hERG current change (%, negative = inhibition) at 10uM
CCNC(=O)COC(=O)c1[nH]c(C)c(C(=O)OC)c1C	8.24%
CN(C)NC(=S)Nc1ccc(S(=O)(=O)N2CCCCC2)cc1	-5.26%
Cc1cccc(C)c1OCc1cc(C(=O)N2CCC(c3ccccc3)CC2)no1	-1.95%
Cl.O=C(CN1CCN(c2ccc(F)cc2)CC1)N1CCC(Cc2ccccc2)CC1	-30.3%
O=C(Nc1cccc(Cl)c1)N1CCN2C(=O)c3ccccc3C12c1ccccc1 (stereo not shown)	-24.3%
O=C1c2ccccc2N2C(=O)c3ccccc3C2N1Cc1ccccc1 (stereo not shown)	-57.9%
COc1ccc(S(=O)(=O)NCc2cccnc2)cc1NC(=O)c1ccc(Cl)cc1	-52.2%
CC1CCCCN1C(=S)Nc1ccc2nc3n(c(=O)c2c1)CCCCC3 (stereo not shown)	-59%
CCN(CCCNS(=O)(=O)c1cc(-c2cc(C)no2)ccc1C)Cc1ccccc1	-61.3%
O=C(O)c1cc2n(n1)C(C(F)(F)F)CC(c1ccco1)N2 (stereo not shown)	22.2%
Cc1ccccc1OCCn1c(CCNC(=O)C(C)C)nc2ccccc21	-6.24%
O=C(c1ccco1)N1CCN(C(=O)C2CC(=O)N(c3ccccc3)C2)CC1 (stereo not shown)	-41.3%
Br.COC(=O)c1ccc(CN2CCSC2=N)cc1	6.85%
Cc1ccc(NC(=O)CN2CCc3ccccc3C2)cc1	-30.3%
O=S1(=O)N=C(N2CCc3ccccc3C2)c2ccccc21	-39%
O=C(c1ccc(COc2ccccc2Cl)o1)N1CCN(c2ccccc2)CC1	-24.1%
O=C(COc1ccc(S(=O)(=O)N2CCCC2)cc1)NCc1cccnc1	-3.42%
Cc1ccc(C(=O)NCCc2ccc(S(=O)(=O)N3CCCC3)cc2)cc1	-0.599%
CCOc1cc(C(=O)N=c2sccn2C)cc(Br)c1OC	8.84%
CCN(CC)CCCNc1nc(-c2ccccc2)nc2ccccc12.Cl	-61.4%
COc1ccccc1N1CCN(CCN2C(=O)C3CCCCN3C2=O)CC1 (stereo not shown)	4.39%
Cc1ccc(Nc2nc(NCCCN3CCOCC3)nc(N)c2[N+](=O)[O-])cc1C	-5.15%
CCN(C(=O)COC(=O)C1=COCCO1)c1ccccc1	-2.33%
O=C(Nc1ccc(N2CCN(C(=O)c3cccs3)CC2)cc1)c1ccc(F)cc1	-15.3%
C/C(=N\Nc1ccc(Cl)c(C(=O)O)c1)c1ccccn1	5.73%
O=C(C1CCN(S(=O)(=O)c2ccc(Br)s2)CC1)N1CCc2ccccc21	-46.8%
O=C(CCc1nnc(CCc2ccccc2)o1)N1CCCCC1CCn1cccn1 (stereo not shown)	-51.1%
